The record followed here is paper PMC7862700, “An all-to-all approach to the identification of sequence-specific readers for epigenetic DNA modifications on cytosine”.

Holding throughout (experiment): DAPPL (digital affinity profiling via proximity ligation, sequencing); 10 mM Tris-HCl pH 7.5, 50 mM NaCl, 1 mM DTT, 4% glycerol, room temperature, 30 min; GST-TFs on glutathione beads, 16-mer random dsDNA library, 0.1% formaldehyde crosslink after washing; high values mean tight binding
Common to all, as to settings: protein: recombinant; tags: N-terminal GST; dsDNA, one strand shown

One assay addresses T1, FLI1 (Homo sapiens, UniProt Q01543 1-452).
T1 sequence: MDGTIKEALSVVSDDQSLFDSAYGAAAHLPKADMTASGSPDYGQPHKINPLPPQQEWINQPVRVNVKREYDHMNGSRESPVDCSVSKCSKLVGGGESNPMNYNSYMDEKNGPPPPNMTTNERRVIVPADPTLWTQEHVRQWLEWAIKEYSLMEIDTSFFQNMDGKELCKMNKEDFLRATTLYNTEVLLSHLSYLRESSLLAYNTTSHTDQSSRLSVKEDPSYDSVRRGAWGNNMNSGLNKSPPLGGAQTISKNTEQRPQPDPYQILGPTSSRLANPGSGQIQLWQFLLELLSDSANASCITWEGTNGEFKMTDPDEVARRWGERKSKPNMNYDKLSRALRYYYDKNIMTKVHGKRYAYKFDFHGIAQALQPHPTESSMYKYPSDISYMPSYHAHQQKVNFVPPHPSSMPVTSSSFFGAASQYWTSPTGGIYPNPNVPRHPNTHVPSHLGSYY
The essentials: (§1)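 GST fusions of human transcription factors were expressed in yeast and captured with glutathione beads. Once given DNA barcodes and pooled alongside a tag-only sample, they were incubated for 30 min at room temperature with 200 nmole of a random double-stranded 16-mer DNA library in Tris/NaCl/DTT/glycerol buffer, then washed, crosslinked (0.1% formaldehyde), proximity-ligated, PCR-amplified and sequenced on an Illumina NextSeq500. The binding signal of each hexamer is its read frequency for a factor divided by its frequency for the tag-only sample.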

The target in the next assay is T2, ELK1 (Homo sapiens, UniProt P19419 1-428).
T2 sequence: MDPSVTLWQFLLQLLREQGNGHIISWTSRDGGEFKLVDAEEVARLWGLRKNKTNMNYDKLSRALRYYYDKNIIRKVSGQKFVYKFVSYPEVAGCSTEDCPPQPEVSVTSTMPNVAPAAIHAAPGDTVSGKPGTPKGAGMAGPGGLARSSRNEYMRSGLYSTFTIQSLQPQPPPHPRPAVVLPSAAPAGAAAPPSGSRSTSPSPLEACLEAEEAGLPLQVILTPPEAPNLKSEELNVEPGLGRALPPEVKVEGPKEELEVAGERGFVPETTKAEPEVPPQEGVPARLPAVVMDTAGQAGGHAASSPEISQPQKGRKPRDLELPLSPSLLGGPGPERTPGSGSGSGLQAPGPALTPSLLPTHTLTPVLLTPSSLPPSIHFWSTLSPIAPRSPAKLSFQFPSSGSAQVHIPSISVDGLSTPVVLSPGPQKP
The method, boiled down: as §1

Another assay has as its target T3, GABPA (Homo sapiens, UniProt Q06546 1-454).
T3 sequence: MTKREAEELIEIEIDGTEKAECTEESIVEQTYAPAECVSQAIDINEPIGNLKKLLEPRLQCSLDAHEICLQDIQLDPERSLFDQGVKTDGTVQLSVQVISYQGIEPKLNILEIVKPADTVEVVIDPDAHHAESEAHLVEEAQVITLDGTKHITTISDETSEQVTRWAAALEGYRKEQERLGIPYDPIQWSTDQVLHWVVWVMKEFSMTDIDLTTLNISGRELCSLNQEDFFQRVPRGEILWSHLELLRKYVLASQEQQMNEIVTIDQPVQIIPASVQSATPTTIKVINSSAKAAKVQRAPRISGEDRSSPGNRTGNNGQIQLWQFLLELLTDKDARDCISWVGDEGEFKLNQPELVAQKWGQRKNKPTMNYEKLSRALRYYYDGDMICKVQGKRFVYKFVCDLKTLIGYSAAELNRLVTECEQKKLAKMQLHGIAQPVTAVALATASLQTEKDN
The method, boiled down: as §1

The next assay deals with T4, ERG (Homo sapiens, UniProt P11308 1-479).
T4 sequence: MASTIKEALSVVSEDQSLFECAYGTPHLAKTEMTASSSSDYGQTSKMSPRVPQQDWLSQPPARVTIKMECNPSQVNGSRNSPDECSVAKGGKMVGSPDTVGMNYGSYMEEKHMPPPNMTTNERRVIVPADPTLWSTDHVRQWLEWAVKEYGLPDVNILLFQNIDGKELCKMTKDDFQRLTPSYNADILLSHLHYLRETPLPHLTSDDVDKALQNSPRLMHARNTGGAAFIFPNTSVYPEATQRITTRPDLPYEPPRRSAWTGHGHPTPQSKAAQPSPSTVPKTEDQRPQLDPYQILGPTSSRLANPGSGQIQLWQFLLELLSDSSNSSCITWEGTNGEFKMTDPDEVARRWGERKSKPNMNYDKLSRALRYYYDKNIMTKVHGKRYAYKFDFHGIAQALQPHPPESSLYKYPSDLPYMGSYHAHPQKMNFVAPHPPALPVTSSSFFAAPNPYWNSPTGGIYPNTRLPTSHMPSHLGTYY
The essentials:
as §1

The next assay has as its target ELF1 (Homo sapiens, UniProt P32519 1-619). The essentials: as §1
The next assay concerns the target T5, EHF (Homo sapiens, UniProt Q9NZC4 1-300).
T5 sequence: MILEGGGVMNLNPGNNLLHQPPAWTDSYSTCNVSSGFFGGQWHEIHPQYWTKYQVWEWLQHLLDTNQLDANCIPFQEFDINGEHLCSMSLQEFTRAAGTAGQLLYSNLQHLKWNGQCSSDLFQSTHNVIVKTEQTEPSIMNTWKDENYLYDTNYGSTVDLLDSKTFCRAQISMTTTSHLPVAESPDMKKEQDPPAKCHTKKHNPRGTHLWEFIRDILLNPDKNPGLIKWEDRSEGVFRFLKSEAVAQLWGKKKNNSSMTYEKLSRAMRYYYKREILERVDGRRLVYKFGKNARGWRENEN
The essentials:
as §1

In a further assay the target is SPI1 (Homo sapiens, UniProt P17947 1-270). The method, boiled down: as §1
Another assay has as its target SPIB (Homo sapiens, UniProt Q01892 1-262). The essentials:
as §1

The target in another assay is T6, FEV (Homo sapiens, UniProt Q99581 1-238).
T6 sequence: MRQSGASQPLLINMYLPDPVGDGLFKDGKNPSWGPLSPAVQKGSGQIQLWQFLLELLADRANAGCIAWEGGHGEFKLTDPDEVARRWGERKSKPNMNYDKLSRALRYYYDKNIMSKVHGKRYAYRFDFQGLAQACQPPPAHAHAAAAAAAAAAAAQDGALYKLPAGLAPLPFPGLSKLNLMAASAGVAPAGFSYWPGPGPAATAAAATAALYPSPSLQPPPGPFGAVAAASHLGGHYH
The essentials:
as §1

A further assay deals with ETV5 (Homo sapiens, UniProt P41161 1-510). The essentials: as §1
Chain of ETV5 (P41161 whole entry): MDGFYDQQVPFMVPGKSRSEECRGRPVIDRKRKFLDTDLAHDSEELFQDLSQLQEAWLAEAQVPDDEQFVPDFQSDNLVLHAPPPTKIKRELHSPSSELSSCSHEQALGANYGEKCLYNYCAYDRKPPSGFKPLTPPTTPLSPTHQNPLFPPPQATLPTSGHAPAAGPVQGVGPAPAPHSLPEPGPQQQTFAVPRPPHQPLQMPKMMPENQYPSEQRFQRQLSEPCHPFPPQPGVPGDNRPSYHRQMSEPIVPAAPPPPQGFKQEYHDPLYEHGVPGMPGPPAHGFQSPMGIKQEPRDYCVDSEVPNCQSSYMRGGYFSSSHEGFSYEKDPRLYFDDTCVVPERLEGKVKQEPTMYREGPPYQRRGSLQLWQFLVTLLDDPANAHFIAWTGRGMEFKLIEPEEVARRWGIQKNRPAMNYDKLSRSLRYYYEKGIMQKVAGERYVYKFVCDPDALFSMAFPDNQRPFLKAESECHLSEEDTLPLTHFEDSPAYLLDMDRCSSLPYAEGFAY
A further assay addresses T7, SPIC (Homo sapiens, UniProt Q8N5J4 1-248).
T7 sequence: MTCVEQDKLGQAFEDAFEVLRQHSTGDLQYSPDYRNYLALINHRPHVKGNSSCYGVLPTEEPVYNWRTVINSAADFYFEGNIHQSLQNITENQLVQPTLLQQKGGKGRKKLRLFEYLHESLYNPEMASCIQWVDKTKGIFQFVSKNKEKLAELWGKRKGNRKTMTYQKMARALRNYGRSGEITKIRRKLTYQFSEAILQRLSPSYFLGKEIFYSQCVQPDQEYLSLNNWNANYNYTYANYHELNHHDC
The method, boiled down: as §1

The target of another assay is ELF4 (Homo sapiens, UniProt Q99607 1-663). The method, boiled down: as §1
Chain of ELF4 (Q99607 whole entry): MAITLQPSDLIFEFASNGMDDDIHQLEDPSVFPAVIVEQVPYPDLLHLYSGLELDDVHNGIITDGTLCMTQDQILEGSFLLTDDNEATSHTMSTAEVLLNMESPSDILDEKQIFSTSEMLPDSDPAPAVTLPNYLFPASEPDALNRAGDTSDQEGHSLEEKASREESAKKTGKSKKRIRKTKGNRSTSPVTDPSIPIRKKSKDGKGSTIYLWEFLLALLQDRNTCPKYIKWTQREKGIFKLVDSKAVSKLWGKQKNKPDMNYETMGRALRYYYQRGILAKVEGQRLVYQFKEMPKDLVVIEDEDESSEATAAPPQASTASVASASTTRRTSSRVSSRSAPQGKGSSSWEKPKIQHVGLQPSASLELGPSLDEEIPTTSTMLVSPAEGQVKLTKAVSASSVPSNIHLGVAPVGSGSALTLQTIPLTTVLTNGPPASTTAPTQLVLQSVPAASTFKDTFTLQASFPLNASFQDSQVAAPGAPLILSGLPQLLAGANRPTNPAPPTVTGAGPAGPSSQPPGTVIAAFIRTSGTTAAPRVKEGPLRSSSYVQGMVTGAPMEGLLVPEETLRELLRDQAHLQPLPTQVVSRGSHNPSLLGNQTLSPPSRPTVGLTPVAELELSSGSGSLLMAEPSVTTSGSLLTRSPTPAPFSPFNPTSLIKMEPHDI
The next assay addresses T8, ELK4 (Homo sapiens, UniProt P28324-2 1-405).
T8 sequence: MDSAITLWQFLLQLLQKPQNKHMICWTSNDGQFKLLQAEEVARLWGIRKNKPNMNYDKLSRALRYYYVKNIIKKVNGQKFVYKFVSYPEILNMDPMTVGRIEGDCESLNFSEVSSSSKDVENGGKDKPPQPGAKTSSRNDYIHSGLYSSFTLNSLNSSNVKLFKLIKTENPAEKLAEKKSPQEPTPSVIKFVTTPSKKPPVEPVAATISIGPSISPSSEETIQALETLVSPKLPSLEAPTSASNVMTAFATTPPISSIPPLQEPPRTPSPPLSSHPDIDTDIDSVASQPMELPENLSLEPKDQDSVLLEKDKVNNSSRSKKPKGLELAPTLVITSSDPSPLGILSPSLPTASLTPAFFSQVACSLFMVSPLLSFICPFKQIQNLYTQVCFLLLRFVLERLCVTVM
The method, boiled down: as §1

For a further assay, the target named is T9, ETV2 (Homo sapiens, UniProt O00321 1-342).
T9 sequence: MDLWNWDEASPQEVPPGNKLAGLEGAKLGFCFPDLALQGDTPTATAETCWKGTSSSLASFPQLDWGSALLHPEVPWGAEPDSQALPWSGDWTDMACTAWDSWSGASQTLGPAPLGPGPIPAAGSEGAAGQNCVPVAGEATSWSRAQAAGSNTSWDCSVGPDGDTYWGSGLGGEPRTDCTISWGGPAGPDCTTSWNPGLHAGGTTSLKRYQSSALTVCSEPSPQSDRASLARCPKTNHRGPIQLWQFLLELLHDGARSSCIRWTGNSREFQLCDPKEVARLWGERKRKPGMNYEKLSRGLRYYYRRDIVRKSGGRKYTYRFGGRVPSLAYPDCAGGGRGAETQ
The essentials:
as §1

Another assay addresses T10, ELF3 (Homo sapiens, UniProt P78545 1-371).
T10 sequence: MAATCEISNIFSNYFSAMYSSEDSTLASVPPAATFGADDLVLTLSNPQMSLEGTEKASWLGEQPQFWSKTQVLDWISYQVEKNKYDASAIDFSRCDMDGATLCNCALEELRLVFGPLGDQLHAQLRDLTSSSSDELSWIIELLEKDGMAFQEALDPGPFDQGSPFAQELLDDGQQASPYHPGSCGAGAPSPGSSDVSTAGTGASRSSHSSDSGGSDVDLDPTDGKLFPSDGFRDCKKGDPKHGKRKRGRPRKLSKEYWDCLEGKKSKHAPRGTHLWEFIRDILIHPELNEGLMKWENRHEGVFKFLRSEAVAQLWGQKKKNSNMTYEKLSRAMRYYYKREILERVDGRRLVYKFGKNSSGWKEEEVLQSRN
The method, boiled down: as §1

Another assay has as its target ETV1 (Homo sapiens, UniProt P50549 1-477). The method, boiled down:
as §1

Chain of SPIB (Q01892 whole entry): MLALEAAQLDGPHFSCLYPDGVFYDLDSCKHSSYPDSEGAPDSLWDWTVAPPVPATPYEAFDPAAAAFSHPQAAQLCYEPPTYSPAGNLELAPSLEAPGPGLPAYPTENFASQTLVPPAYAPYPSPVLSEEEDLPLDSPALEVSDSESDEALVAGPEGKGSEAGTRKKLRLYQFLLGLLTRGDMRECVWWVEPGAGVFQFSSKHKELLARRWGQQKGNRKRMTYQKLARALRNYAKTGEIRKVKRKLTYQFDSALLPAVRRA
Chain of ELF1 (P32519 whole entry): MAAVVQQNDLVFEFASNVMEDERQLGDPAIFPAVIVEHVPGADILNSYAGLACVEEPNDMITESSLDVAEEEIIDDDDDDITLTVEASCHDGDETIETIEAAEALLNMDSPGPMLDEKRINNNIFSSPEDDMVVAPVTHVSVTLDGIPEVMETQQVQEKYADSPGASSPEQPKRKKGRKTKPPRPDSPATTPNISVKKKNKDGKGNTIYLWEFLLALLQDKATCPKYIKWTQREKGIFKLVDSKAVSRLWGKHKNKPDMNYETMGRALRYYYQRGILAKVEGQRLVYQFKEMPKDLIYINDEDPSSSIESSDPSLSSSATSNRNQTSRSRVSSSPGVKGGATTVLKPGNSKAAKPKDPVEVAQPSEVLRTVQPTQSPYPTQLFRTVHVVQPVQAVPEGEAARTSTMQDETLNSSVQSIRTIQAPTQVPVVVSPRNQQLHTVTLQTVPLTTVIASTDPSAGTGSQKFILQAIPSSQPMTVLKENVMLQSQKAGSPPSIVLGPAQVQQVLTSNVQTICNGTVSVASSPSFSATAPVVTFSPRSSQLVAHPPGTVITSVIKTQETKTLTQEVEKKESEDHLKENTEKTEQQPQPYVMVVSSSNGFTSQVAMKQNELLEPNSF
Chain of ETV1 (P50549 whole entry): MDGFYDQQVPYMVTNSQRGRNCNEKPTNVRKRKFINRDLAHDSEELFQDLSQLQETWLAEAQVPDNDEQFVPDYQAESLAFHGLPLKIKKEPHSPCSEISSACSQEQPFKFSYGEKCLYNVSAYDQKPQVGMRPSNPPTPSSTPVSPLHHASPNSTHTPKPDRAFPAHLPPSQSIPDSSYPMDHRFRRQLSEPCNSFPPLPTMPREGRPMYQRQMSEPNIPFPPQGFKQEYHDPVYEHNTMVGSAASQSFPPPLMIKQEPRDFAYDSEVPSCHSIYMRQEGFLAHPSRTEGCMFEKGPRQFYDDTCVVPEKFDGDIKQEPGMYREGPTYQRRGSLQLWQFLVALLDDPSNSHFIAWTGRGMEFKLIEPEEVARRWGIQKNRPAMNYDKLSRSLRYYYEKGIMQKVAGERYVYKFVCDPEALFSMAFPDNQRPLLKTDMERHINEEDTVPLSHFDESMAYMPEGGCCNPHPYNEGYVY

For CTGTTG, the binding signal with FLI1 is 1.08 fold enrichment (6-mer frequency, TF over GST control); with ELK1, 1.02 fold enrichment (6-mer frequency, TF over GST control); with GABPA it was 1.11 fold enrichment (6-mer frequency, TF over GST control); in the assay with ERG, 1.09 fold enrichment (6-mer frequency, TF over GST control); with ELF1, 1.1 fold enrichment (6-mer frequency, TF over GST control); in the assay with EHF, 1.13 fold enrichment (6-mer frequency, TF over GST control). For the same sequence, the binding signal with SPI1 is 1.16 fold enrichment (6-mer frequency, TF over GST control); with SPIB, 1.15 fold enrichment (6-mer frequency, TF over GST control); with FEV it was 1.06 fold enrichment (6-mer frequency, TF over GST control); with ETV5, 1.03 fold enrichment (6-mer frequency, TF over GST control); with SPIC, 1.12 fold enrichment (6-mer frequency, TF over GST control); with ELF4 it was 1.17 fold enrichment (6-mer frequency, TF over GST control). The binding signal is 1.1 fold enrichment (6-mer frequency, TF over GST control) with ELK4; 1.13 fold enrichment (6-mer frequency, TF over GST control) with ETV2; 1.03 fold enrichment (6-mer frequency, TF over GST control) with ELF3; 1.09 fold enrichment (6-mer frequency, TF over GST control) with ETV1.
